Rows were chosen to be rich in hits. Some 0.9% of all compounds tested hit in one or more screens of this group.
TAR Tat displ – HIV-1 TAR-Tat binding disruption. HIV-1 TAR RNA, Tat peptide displacement FRET; stronger effect = higher value. z-score (no concentration beside the values). 100,000 compounds, 0.6% hits. AID 1259389; active means z-score of 3 or more in at least 2 runs
CDC25B-CDK2 inh – human CDC25B-CDK2/CyclinA binding inhibition; P30305+P24941; HTRF CDC25B-CDK2/CyclinA binding, anti-His/anti-Flag; stronger effect = higher value; z-score (no concentration beside the values); 94,000 compounds, 0.72% hits; AID 1259370; in the data active means z-score above about 3.2
An asterisk follows results filed as active; x = no result given; ! = a repeat was not active.

SMILES | TAR Tat displ | CDC25B-CDK2 inh
O=C(NCC1CCCO1)c1cccc(N2C(=O)CCS2(=O)=O)c1 (stereo not given) | 1.47 | -1.27
Cc1nc(-n2cccc2)sc1C(=O)N1CCN(c2ccccn2)CC1 | 2.96 | x
Cc1ccc(C2CC(=O)N3CN(CCC(C)C)CSC3=C2C#N)cc1 (stereo not given) | -2.14 | 5.21*
O=C(c1cccs1)N1CCN(CCN2C(=O)c3cccc4cccc(c34)C2=O)CC1 | 1.14 | 11.8*
O=c1cc2nc(-c3ccco3)nc(SCc3cc(=O)n4nc(C5CCCCC5)sc4n3)n2[nH]1 | 3.34* | x
O=c1[nH]c2ccc(NCc3ccc(-c4ccccc4F)o3)cc2[nH]1 | -1.22 | 4.65*
c1ccc(CNc2cc(-c3ccccc3)nc3nncn23)cc1 | -0.07 | 4.61*
COc1c(O)cc2c(c1O)[C@@H]1O[C@H](CO)[C@@H](O)[C@H](O)[C@H]1OC2=O | 1.87 | x
Cc1ccc(C(=O)NC(C)CCc2ccccc2)cc1NC(=O)C1=CSCCO1 (stereo not given) | 1.63 | x
Cc1ccnc2nc(NC(=O)C(C)(C)C)nn12 | 0.69 | 0.45
CC(C)(C)NC(=O)c1cccc(N2C(=O)c3cccc([N+](=O)[O-])c3C2=O)c1 | x | 0.16
C=CCOc1ccc(/C(O)=C2\C(=O)C(=O)N(CCN(C)C)C2c2ccc(F)cc2)c(C)c1 (stereo not given) | -0.08 | -0.28
O=C(NC(NC(=S)Nc1ccccc1Br)C(Cl)(Cl)Cl)c1ccccc1 (stereo not given) | x | 1.16
Cc1cc(Nc2ccc3c(c2)OCO3)n2nc(-c3ccco3)nc2n1 | 18.2* | x
CC1CCCN(c2cc(NCCCC(=O)O)c3c4c(onc24)-c2ccccc2C3=O)C1 (stereo not given) | -2.21 | 0.56
Cc1cccc(CSc2nc3c(c(=O)[nH]2)C(c2cc(F)cc(F)c2)CC(=O)N3)c1 (stereo not given) | 2.53 | 1.54
Cc1noc(C)c1C(=O)O/N=C(\N)Cn1ccc(C(F)(F)F)n1 | x | -1.4
Cc1cc2oc(C(=O)Nc3sc4c(c3C(=O)NCc3ccco3)CCC4)cc(=O)c2cc1C | 11.6* | 6.56*
CCOc1nc2c(c(=O)n(C)c(=O)n2C)n1C | x | -1.46
Clc1ccccc1-n1ncc2c1ncn1nc(-c3ccccc3)nc21 | 6.9* | -2.42
Cc1cc(OCc2noc(-c3c(F)cccc3F)n2)ccc1Cl | 0.65 | -0.25
Cc1ccc(NS(=O)(=O)c2cc3[nH]c4c(c3cc2C)C(=O)CCC4)cc1 | -0.82 | x
CCc1cc2c3c([nH]c2cc1S(=O)(=O)NCc1cccs1)CCCC3=O | 1.7 | x
CCc1nnc2sc(/C=C/c3ccco3)nn12 | 8.4* | -1.14
O=C(Nc1ccc2oc(-c3ccccc3)nc2c1)c1nc(-n2cnnc2)ccc1Br | 2.47 | x
SMILES | TAR Tat displ | CDC25B-CDK2 inh
Cc1oc2ncnc(N3CCCCC3)c2c1C(=O)NCCC1=CCCCC1 | -0.8 | x
Fc1ccccc1-n1ncc2c1ncn1nc(-c3ccccc3)nc21 | 1.89 | -1.72
COc1ccc(C2CC(=O)Nc3nc(N)[nH]c(=O)c32)cc1 (stereo not given) | 0.84 | 1.19
N#CC1=C2SCC(O)(c3ccccc3)N2C(=O)CC1c1cccs1 (stereo not given) | x | -2.26
O=C1CC(C(=O)N2CCc3ccccc32)CN1c1cccc(-c2noc(C3CCC3)n2)c1 (stereo not given) | 0.28 | x
COc1ccc(Nc2cc(N3CCC(=O)CC3)c3noc4c3c2C(=O)c2ccccc2-4)cc1 | -0.22 | 0.9
COc1ccc(Cc2nnc3sc(/C=C/c4ccco4)nn23)cc1 | 8.35* | 2.15
CCCSC1=C(C#N)C(c2ccc(O)c(OCC)c2)CC(=O)N1 (stereo not given) | -0.28 | -1.05
COC(=O)C1=C(OC(=O)CN2C(=O)CCC2=O)c2ccccc2S(=O)(=O)N1C | 0.59 | -2.2
O=C1CC(c2ccccc2Cl)C2=C(CC(c3ccc(F)cc3)CC2=O)N1 (stereo not given) | 1.12 | -0.94
O=C(O[C@@H]1Cc2c(O)cc(O)cc2O[C@@H]1c1cc(O)c(=O)c2c(O)c(O)cc([C@H]3Oc4cc(O)cc(O)c4C[C@H]3OC(=O)c3cc(O)c(O)c(O)c3)c2c1)c1cc(O)c(O)c(O)c1 | 25.9* | x
COc1c(Cl)c(C)c2c(c1Cl)OC(=O)c1c(C)c(Cl)c(O)c(Cl)c1O2 | 30.2* | x
C=CCSc1nc2c(c(=O)[nH]1)C(c1cc(F)cc(F)c1)CC(=O)N2 (stereo not given) | -0.27 | -1.42
COC(=O)c1ccc(N2CSC3=C(C#N)C(c4ccc(F)cc4)CC(=O)N3C2)cc1 (stereo not given) | -0.31 | 6.56*
CC1=C(C(=O)NCCN(C)C)C2(CCN(S(C)(=O)=O)CC2)OC1=O | 1.31 | x
CC(C)N1C(=O)C(O)(CC(=O)c2ccccc2)c2ccccc21 (stereo not given) | 0.83 | 0.13
O=c1oc2c(O)c(O)cc3c(=O)oc4c(O)c(O)cc1c4c23 | 30.6*! | x
Cc1cc(Nc2ccc(N(C)C)cc2)c2cccc(C)c2n1 | 22* | -0.51
O=C(/C=C/c1ccc(O)c(O)c1)c1ccc(O[C@@H]2O[C@H](CO)[C@@H](O)[C@H](O)[C@H]2O)c(O)c1O | 31.2* | x
CCOC(=O)C(=O)CC(=O)c1ccc2c(c1)OCCO2 | 0.61 | 0.5
COc1cccc([C@@H]2Nc3ccc(C(=O)O)cc3[C@@H]3C=CC[C@@H]32)c1OC | -0.49 | 0.41
Cc1cc(F)ccc1NS(=O)(=O)c1ccc2c(c1)CC(C)N2C(=O)C1CC1 (stereo not given) | -0.05 | x
Cc1ccc(NC(=O)Nc2nnc(CC(=O)Nc3ccccc3)s2)cc1 | x | 0.1
Nc1ccc(C(=O)O)c(O)c1 (tested in a mixture with another compound) | 16.1* | x
Fc1ccc(-c2cn3ccccc3n2)cc1 | 1.19 | 1.23
SMILES | TAR Tat displ | CDC25B-CDK2 inh
Cc1ccc(-c2nc3ccccc3c3nnc(SC(C)C(=O)N4CCCC4)n23)cc1 (stereo not given) | 0.37 | x
Fc1ccccc1-c1ccc(-c2nn3c(-c4ccco4)nnc3s2)o1 | 19.9* | -0.12
CSc1ccc(C2CC(=O)N3CN(c4ccc(C)cc4)CSC3=C2C#N)cc1 (stereo not given) | -3.11 | 5.48*
O=C(O)c1sccc1S(=O)(=O)Nc1ccccc1N1CCOCC1 | x | 18.6*
Nc1ccc(-c2nc3ccccc3s2)c(Cl)c1 | -2.13 | 7.13
C=CCNC(=O)N1CC(OS(C)(=O)=O)C1 | x | -2.94
CCN(CC)c1ccc(C2CC(=O)C3=C(C2)Nc2ccccc2NC3c2ccco2)cc1 (stereo not given) | 24.7* | 1.24
Cc1ncc(COP(=O)(O)O)c(C=Nc2ccc3ccccc3c2)c1O | x | 13.9*
CCc1ccc(OC(=O)CSc2nc(-c3ccc(OC)cc3)nc3cc(=O)[nH]n23)cc1 | 0.37 | x
O=C1N(Cc2ccc(Br)cc2)c2ccccc2S(=O)(=O)N1c1ccc(F)cc1 | -0.67 | x
CCCOc1ccc(Oc2nc(NC(C)(C)C)nc(N(C)C)n2)nn1 | 1.84 | -1.4
N#Cc1c(N)nc2c(c1N)C(C(C#N)C#N)c1cc(Br)ccc1O2 (stereo not given) | x | 6.96*
C[C@@H]1O[C@@H](O[C@H]2[C@H](Oc3cc(O)c4c(c3)O[C@H](c3ccc(O)cc3)CC4=O)O[C@H](CO)[C@@H](O)[C@@H]2O)[C@H](O)[C@H](O)[C@H]1O | 0.91 | x
O=C1c2ccccc2-c2onc3c(N4CCOCC4)cc(Nc4cccc(F)c4)c1c23 | 0.23 | 0.54
Cc1nc2sc(C(c3ccc(Cl)cc3)N3CCC4(CC3)OCCO4)c(O)n2n1 (stereo not given) | x | -2.02
CCCCCn1c(C)nc2cc(C)c(C)cc21 | 1.29 | 1.27
CC1CCN(C(=O)C2=CC(c3ccco3)=NS(=O)(=O)N2C)C2CCCCC12 (stereo not given) | -0.54 | 0.22
COc1ccc(Cl)cc1NC(=O)C(=O)N/N=C/c1ccccc1C(=O)O | x | -0.93
O=C(NCc1cccs1)c1ccc(CS(=O)c2ccccc2)o1 (stereo not given) | -0.23 | -1.41
CC(C)CNC(=O)NCCn1cnc2cc(C(=O)N3CCCC3)ccc21 | 0.37 | x
c1ccc(C2Nc3cccc4cccc(c34)N2)cc1 | 10.3* | 0.48
CCCS(=O)(=O)N1CCCc2ccc(NS(=O)(=O)c3ccc(C)cc3C)cc21 | 0.78 | x
O=C1NC(c2ccco2)c2c1n[nH]c2-c1ccco1 (stereo not given) | 2.38 | 5.3*
CCS(=O)(=O)N1CCCc2ccc(NS(=O)(=O)c3cc(F)ccc3F)cc21 | -0.35 | x
CCOC(=O)N1CCN(C(=O)c2[nH]nc3c2CCc2cc(OC)ccc2-3)CC1 | 0.45 | x
Cc1cc(C)c2c(=O)[nH]c(SCC(=O)c3ccc(O)c(O)c3)nc2n1 | 30.5* | -0.31
O=C(O)c1ccc2c(c1)[C@@H]1C=CC[C@@H]1[C@H](c1cccc(Cl)c1)N2 | x | 0.38
CCOc1cc(C2CC(=O)N3CN(c4ccc(CC)cc4)CSC3=C2C#N)ccc1O (stereo not given) | 23.7* | 1.17
O=C(c1ccccc1)N1c2ncnn2C2(CCCCC2)[C@@H]2CCCC[C@@H]21 | 2.79 | -1.4
c1ccc(-c2nnc(-c3cccs3)o2)cc1 | 0.91 | 1.06

Screening data: PubChem BioAssay, Center for Chemical Genomics, University of Michigan
